Chlamy TAG: increases triacylglycerol in Chlamydomonas reinhardtii | Chlamydomonas reinhardtii TAG, Nile Red fluorescence, 72 h | calls only at 10 µM (by protocol) | 0.84% of 44,000 active | AID 1159537; call rule not given here;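 also: hits raise Nile Red signal meaning more stored TAG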
Calls only; - = inactive; + = active, no number. Shown is part of a subset that was picked to be rich in hits.

SMILES	Chlamy TAG
Cc1nc2ccc(NC(=O)Nc3ccc(N(C)C)cc3)cc2nc1C	-
O=C(CN1CCCCCC1)Nc1cccc2c1OCO2	-
CCOc1ccc(C(=O)N2CCN(CC)CC2)cc1	-
CC(=O)Nc1ccc(NC(=O)c2ccc(C)c(Cl)c2)cc1	-
Cc1ccc(Cn2cnc3sc4c(c3c2=O)CCC4)c(C)c1	-
Clc1ccc(OCCN2CCCC2)cc1Cl	-
CCOC(=O)N1CCN(C(=O)c2c(Cl)cccc2Cl)CC1	-
O=C(Nc1ccccc1F)[C@@H]1C2C=CC(C2)[C@@H]1C(=O)O (stereo partly specified)	-
CCOc1cc(C(=O)Nc2c(C)cc(Br)cc2C)cc(OCC)c1OCC	-
CC(=O)c1ccc(N2CCN(Cc3ccc(Br)s3)CC2)cc1	-
NNc1nc(-c2ccccc2)cc(-c2ccc(F)cc2)n1	-
OC(COc1ccc(Cl)cc1Cl)CN1CCN(Cc2ccccc2)CC1 (stereo unspecified)	+
Cc1cc(C)n(C(=O)c2nn(C)cc2I)n1	-
COc1cccc(CN2CCCN(C)CC2)c1	-
O=C(COc1ccc(Cl)cc1)Nc1ccc(Br)cc1	-
c1ccc(OCCCN2CCOCC2)cc1	-
COc1ccccc1N1CCN(Cc2cc([N+](=O)[O-])ccc2O)CC1	-
O=C(C1CCN(Cc2ccccc2O)CC1)N(CCO)Cc1ccccc1	-
Cc1cc(C)c(C)c(OCCCCN2CCOCC2)c1	+
Cc1c(C(=O)Nc2ccc(F)c(Cl)c2)cccc1[N+](=O)[O-]	-
Cc1ccc(SCC(=O)N2CCN(Cc3ccccc3)CC2)cc1	-
O=[N+]([O-])c1ccc(CNC2CCCc3ccccc32)cc1 (stereo unspecified)	-
Cc1cc(Br)ccc1OCCCCN1CCCC1	+
N#Cc1ccccc1N=C1N=C(N)c2ccccc21	-
Cc1ccc(CN2CCC(C(=O)N3CCN(c4cccc(C)c4C)CC3)CC2)o1	-
SMILES	Chlamy TAG
CN(C)S(=O)(=O)c1ccc(C(=O)NC2CCCCCCC2)cc1	-
Cc1cc(C)n(-c2cc(N3CCN(S(C)(=O)=O)CC3)ccc2[N+](=O)[O-])n1	-
COc1ccc(N2CCN(C(=O)c3cc(F)c(F)cc3Cl)CC2)c([N+](=O)[O-])c1	-
Cc1cc(Cl)ccc1N(CC(=O)Nc1cccc([N+](=O)[O-])c1)S(C)(=O)=O	-
COc1cc([N+](=O)[O-])ccc1NS(=O)(=O)c1ccc(NC(C)=O)cc1	-
Cc1ccc(OCCN2CCCC2)cc1C	-
Cc1ccc(OCCCCN2CCCCC2)cc1	-
CCN1CCN(C(=O)c2ccc(C(C)(C)C)cc2)CC1	+
NC(=O)C1CCN(C2CC(=O)N(c3ccc(F)cc3)C2=O)CC1 (stereo unspecified)	-
Cc1nc2ccc(Cl)cc2c2c(N)c3ccccc3n12	-
COc1ccc(CNC(=O)Cc2ccc(Br)cc2)cc1	-
CN1CC=C(CNc2cccc3c2CCCC3)CC1	+
COc1ccc(CN2CCC(C(=O)N3CCN(c4cccc(C)c4C)CC3)CC2)cc1	-
C=CCNC(=O)Cc1ccc(OC)cc1	-
COc1ccccc1-c1nc(-c2ccccc2Cl)no1	-
COCCCNC(=O)c1ccc(OC)c([N+](=O)[O-])c1	-
Cc1ccc(OCCCCN2CCCC2)cc1C	+
COc1cc(C(=O)Nc2ccc(S(=O)(=O)Nc3ncccn3)cc2)cc(OC)c1OC	+
CCCC(=O)Nc1cccc(NC(=O)C(Cl)(Cl)Cl)c1	-
C=CCc1ccccc1OCCCCN1CCOCC1	-
COc1ccc(CN(C)C2CCCCC2)c(C)c1C	+
CC(C)c1ccc(NS(=O)(=O)c2cccs2)cc1	-
O=C(N1CCOCC1)N1CCN(c2ccc([N+](=O)[O-])cc2)CC1	-
CCN(CC#CCCO)c1ccccc1	-
Cc1ccc(OCCCN2CCCCC2)c(C)c1	-
C=CCNCC(=O)NC12CC3CC(CC(C3)C1)C2	+
CN(c1ccc(C(=O)NC2CCCCCC2)cc1)S(=O)(=O)c1ccccc1	+
Cc1ccc(OCCCCN2CCCC2)c(C)c1	+
Cc1ccc(NC(=O)c2cc([N+](=O)[O-])ccc2NCC2CCCO2)cc1 (stereo unspecified)	-
CC(C(=O)Nc1ccc(F)c(Cl)c1)N(c1ccccc1)S(C)(=O)=O (stereo unspecified)	-

High-throughput results: PubChem, DiRusso Lab, Biochemistry Department, University of Nebraska
